{
  "source": "PubChem BioAssay",
  "note": "Activity calls are given as the source filed them.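 Rule for the calls: active = inhibition above the hit cutoff set in the earlier primary screen (cut at about 27% in these data); inactive = the rest.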",
  "data": [
    {"biological_target": "Protein phosphatase methylesterase 1 (Homo sapiens) (UniProt Q9Y570)", "sequence (Q9Y570 whole entry, looked up)": "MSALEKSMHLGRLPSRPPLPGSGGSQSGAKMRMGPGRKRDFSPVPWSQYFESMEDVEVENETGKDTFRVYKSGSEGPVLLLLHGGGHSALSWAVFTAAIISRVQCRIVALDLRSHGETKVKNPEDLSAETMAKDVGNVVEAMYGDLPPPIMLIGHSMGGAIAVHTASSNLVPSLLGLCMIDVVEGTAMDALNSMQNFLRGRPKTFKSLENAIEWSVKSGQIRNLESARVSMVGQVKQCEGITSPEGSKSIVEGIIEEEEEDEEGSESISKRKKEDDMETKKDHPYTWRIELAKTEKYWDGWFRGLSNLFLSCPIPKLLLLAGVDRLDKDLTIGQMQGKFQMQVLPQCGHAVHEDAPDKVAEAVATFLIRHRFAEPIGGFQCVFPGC", "assay": "human PME-1 methylesterase inhibition confirmation – biochemical, fluorescence polarization, FP-Rh probe, triplicate (AID 2171);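 note: 0% = enzyme with DMSO and 100% = wells lacking PME-1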", "conditions": "recombinant PME-1, FP-Rh probe fluorescence polarization; at 5.9 µM; hits give high values", "values": [
      {"smiles": "O=C(NNc1nc2c(F)cccc2s1)c1cc(=O)c2ccccc2o1", "inhibition": "58.6% (active)"},
      {"smiles": "Cc1ccc(NC(=O)COC(=O)c2cccc3c2C(=O)c2ccccc2C3=O)c(C)c1", "inhibition": "91.2% (active)"},
      {"smiles": "CSC[C@@H]1NC(=S)N(c2ccc(C)cc2)C1=O", "inhibition": "38% (active)"},
      {"smiles": "CCC(C)Nc1nc(N)c([N+](=O)[O-])c(Nc2cc(OC)ccc2OC)n1", "note": "(stereo not given)", "inhibition": "34.5% (active)"},
      {"smiles": "O=C(O)c1cccc(-c2ccc(/C=N/Nc3ccc([N+](=O)[O-])cc3)o2)c1", "inhibition": "31.7% (active)"},
      {"smiles": "Cc1noc(NS(=O)(=O)c2ccc(NC(=O)Nc3ccc(Cl)c(Cl)c3)cc2)c1C", "inhibition": "-8.57% (inactive)"},
      {"smiles": "COc1ccc(N=Nc2nc3cc(Br)c(Br)cc3n2C)c(OC)c1", "inhibition": "50.6% (active)"},
      {"smiles": "O=C(NNc1c2ccccc2nc2ccccc12)c1ccc(O)cc1O", "inhibition": "65.2% (active)"},
      {"smiles": "O=[N+]([O-])c1ccccc1N/N=C/c1c[nH]c2ccccc12", "inhibition": "42.3% (active)"},
      {"smiles": "COc1ccc(NC(=S)Nc2ccc3nsnc3c2)cc1", "inhibition": "24.3% (inactive)"},
      {"smiles": "CC(C)Oc1ccc(S(=O)(=O)N2CCCCC2)cc1NC(=O)CN1C(=O)NC(C)(c2ccccc2)C1=O", "note": "(stereo not given)", "inhibition": "42.6% (active)"},
      {"smiles": "CCCCN(CC)CCCNC(=O)c1cn(CC)c2ccc(S(=O)(=O)N3CCc4ccccc4C3)cc2c1=O", "inhibition": "59.1% (active)"},
      {"smiles": "CC(C)NC(=S)N=Nc1c(O)[nH]c2ccc(C(C)C)cc12", "inhibition": "34.8% (active)"},
      {"smiles": "COc1ccc2ccc3c(c2c1)N=C[C@]1(O3)N(C)c2ccccc2C1(C)C", "inhibition": "5.96% (inactive)"},
      {"smiles": "C/C(=N/Nc1ccnc2cc(Cl)ccc12)c1ccc(O)cc1", "inhibition": "10.9% (inactive)"},
      {"smiles": "CC(=O)Oc1ccc2c(c1)Oc1cc(OC(C)=O)ccc1C21OC(=O)c2ccccc21", "inhibition": "148% (active)"},
      {"smiles": "Nc1nonc1N/N=C/c1c(O)ccc2ccccc12", "inhibition": "23.6% (inactive)"},
      {"smiles": "CCOC(=O)N1CC=C2C(C#N)=C(N)C(C#N)(C#N)[C@H](c3ccc(OC(C)C)c(OCC)c3)[C@H]2C1", "inhibition": "41.6% (active)"},
      {"smiles": "COc1ccc(-c2nc(-c3cccs3)c(-c3cccs3)[nH]2)cc1O", "inhibition": "39.6% (active)"},
      {"smiles": "Oc1c(Br)cc(Br)cc1CNc1cnc2ccccc2c1", "inhibition": "34.8% (active)"},
      {"smiles": "C=CCc1cccc(/C=N/NC(=O)CNc2cccc3ccccc23)c1O", "inhibition": "17.8% (inactive)"},
      {"smiles": "COC(=O)N1C(=O)[C@](c2ccccc2)(C(C)C)N1C(=O)OC", "inhibition": "23.3% (inactive)"},
      {"smiles": "CCOC(=O)C(C)On1c(-c2ccccc2)nc2ccc([N+](=O)[O-])cc21", "note": "(stereo not given)", "inhibition": "34.2% (active)"},
      {"smiles": "CCn1cc(C(=O)NCCCN2CCCC(C)C2)c(=O)c2cc(S(=O)(=O)N(C)C3CCCCC3)ccc21", "note": "(stereo not given)", "inhibition": "45.2% (active)"},
      {"smiles": "COc1cccc(-c2nc(NC3CCCC3)c3ccccc3n2)c1O", "inhibition": "13.3% (inactive)"},
      {"smiles": "N#C/C(=C/c1ccc(N2CCCC2)c([N+](=O)[O-])c1)c1nc2ccccc2[nH]1", "inhibition": "30.9% (active)"},
      {"smiles": "Oc1cccc(NC(=S)N=Nc2c(O)[nH]c3ccc(Br)cc23)c1", "inhibition": "42% (active)"},
      {"smiles": "S=C(Nc1ccc(N2CCOCC2)cc1)Nc1ccc2nc(-c3ccco3)c(-c3ccco3)nc2c1", "inhibition": "24.7% (inactive)"},
      {"smiles": "Oc1cccc(Nc2nc(O)c(/C=C3\\C=Nc4ccccc43)s2)c1", "inhibition": "-7.79% (inactive)"},
      {"smiles": "O=C(/C=C1\\NC2(CCCC2)Cc2ccccc21)C(=O)N/N=C/c1ccc(O)c(O)c1", "inhibition": "-18.9% (inactive)"},
      {"smiles": "Cn1c(=N)n(CC(=O)c2ccc(Br)cc2)c2ccccc21", "inhibition": "13.3% (inactive)"},
      {"smiles": "Nc1c(C(=O)Nc2ccccc2F)sc2nc(-c3ccco3)ccc12", "inhibition": "19.9% (inactive)"},
      {"smiles": "CCCCCCC(=O)N1CCC(c2nc3c(nnn3Cc3ccccc3Cl)c(=O)[nH]2)CC1", "inhibition": "21.9% (inactive)"},
      {"smiles": "CCOC(=O)c1c(C)[nH]c(C)c1S(=O)(=O)N(C)CC(=O)Nc1cc(C)ccc1OC", "inhibition": "24.4% (inactive)"},
      {"smiles": "CCCCN(C)C1=CC2=CC(=C(C#N)C#N)CCC2CC1", "note": "(stereo not given)", "inhibition": "-13% (inactive)"},
      {"smiles": "Cn1c(=O)c(NCCO)c2c3c(cccc31)C(=O)c1ccccc1-2", "inhibition": "134% (active)"},
      {"smiles": "CC1(OC(=O)c2cnc3ccccc3n2)C(=O)C=C2C=C(C3CC3)OC=C2C1=O", "note": "(stereo not given)", "inhibition": "23.9% (inactive)"},
      {"smiles": "Nc1ccc2nc3c(=O)n(CCc4ccccc4)c(=O)[nH]c3nc2c1", "inhibition": "51.2% (active)"},
      {"smiles": "O=C1C2=C(Nc3ccccc3SC2c2ccco2)c2ccccc21", "note": "(stereo not given)", "inhibition": "5.92% (inactive)"},
      {"smiles": "COc1ccc(-c2cc(-c3ccc(C)cc3)n[nH]2)c(O)c1", "inhibition": "37.7% (active)"}
    ]}
  ]
}
